# The entries come from a sample that favours hits as a whole.
# Pf Dd2 inh = inhibitors of Plasmodium falciparum Dd2 growth; P. falciparum Dd2 growth, SYBR Green, 72 h; Potency, µM (series often up to 28.9 µM), usual class: inhibitors; 120,000 compounds, 4.3% hits; AID 1347417; active means well fitted inhibition curve with a large enough effect; further: nearly all actives have a fitted effect of over 65% in size
#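 Infected erythrocytes (Dd2, 0.3% parasitemia, 2.5% hematocrit final) are added to compound in RPMI-1640/Albumax II medium, grown 72 h at 37C in low oxygen, then lysed with saponin/Triton-X containing SYBR Green and read by fluorescence.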
# Hits are given with their value; . = inactive.
SMILES,Pf Dd2 inh
COc1ccccc1CNC(=O)CN1CC2CC(C1)[C@H]1CCCC(=O)N1C2 (some centres undefined),.
CCOCc1cc(CN2CCN(c3cccc(C(F)(F)F)c3)CC2)c(O)c2ncccc12,2.8µM
Cc1cc(C(=O)N2CCOC[C@H](Oc3cnccn3)C2)c(C(F)(F)F)o1,.
O=C(NCc1cccs1)c1ccc(CSc2nc3ccncc3n2Cc2ccccc2F)cc1,12.6µM
CN(C)c1ccc(NC(=O)Cn2cc(S(=O)(=O)Cc3cccc(Cl)c3)c3ccccc32)cc1,.
CC(C)C[C@H](NC(=O)Cn1nc2c(cc1=O)CCCC2)C(=O)O,.
O=C1Nc2ccccc2C12CN(Cc1cncs1)C2,.
Cc1noc(C)c1[S+](=O)([O-])N1CCc2nc(C(C)C)nc(-c3ccc(O)cc3)c2C1,10µM
COCCCNC(=O)C1(C)CN(Cc2ccccc2)Cc2ccc(NCC(C)C)nc21 (centres undefined),.
CC(C)CCN1CCCC2(CC(Cc3ccccc3)=NO2)C1 (centres undefined),.
CCOC(=O)c1c(C)oc2ncnc(Nc3cccc(C(F)(F)F)c3)c12,.
Cc1ccc(NC(=O)CC2Nc3cc(C)c(C)cc3NC2=O)c(C)c1 (centres undefined),3.16µM
CCOc1ccccc1C1NC(=O)N(CC(=O)NCc2cccc(OC)c2)C2=C1C(=O)OC2 (centres undefined),.
Cc1cccc(C(=O)N2CCc3cc(CNC(=O)c4ccc(Br)o4)ccc32)c1,1.3µM
CC(C)c1noc(-c2cn(C3CCN(C(=O)c4cccc(OC(F)(F)F)c4)C3)nn2)n1 (centres undefined),.
O=C(C[C@H]1NC(=O)c2ccccc2NC1=O)Nc1ncc[nH]1,.
CCNc1nc2c(s1)C(c1cccc(F)c1)CC(=O)N2 (centres undefined),.
CCc1ccc(NC(=O)CSc2nccn2-c2cccc(C)c2C)cc1,.
Cc1ccc(-c2cc3c(=O)n(CCNC(=O)Cc4ccccc4Cl)ccn3n2)c(C)c1,.
O=C(Nc1ccccc1)N1CCOC(CN(CC2CC2)C(=O)c2cccc(F)c2)C1 (centres undefined),.
Cc1c(F)cccc1NC(=O)N1CCC(OC2CCN(Cc3ccccc3)CC2)CC1,4.5µM
CCC(C)S(=O)(=O)c1oc(-c2cccs2)nc1S(=O)(=O)c1ccccc1 (centres undefined),12.6µM
Cc1ccc(NC(=O)N2CCOCCNC(=O)[C@H]3CCCC[C@H]32)cc1C,.
CN1CC2(CCCN(C(=O)c3ccc(OC(F)F)cc3)CC2)OC1=O (centres undefined),.
COCCc1noc([C@@H]2CN(Cc3ccccc3F)C[C@H]2CO)n1,.
SMILES,Pf Dd2 inh
CC1=C(C(N)=O)C(c2ccc(F)cc2)n2nc(-c3ccccc3Cl)nc2N1 (centres undefined),.
Cc1cccc(NC(=O)CC2=C3CCCCC3N(C)C2=O)c1 (centres undefined),.
CC1=C[C@@H](CNC(=O)c2cncnc2)[C@H](C(C)C)C[C@H]1CC(=O)N(C)Cc1ccccc1,.
Cc1ccc(C(=O)N2CCCC3(CCNCC3)CC2)c2ccccc12,.
COCCN1C(=O)[C@H]2CN(Cc3cccc(C(F)(F)F)c3)C[C@H]2C1=O,.
Cc1ccc(C(=O)N2CCC3(CC2)CC(=O)Nc2ccccc2O3)cc1,.
CN(C)c1nc(NC2CC(c3cc(=O)[nH]c(C4CC4)n3)C2)ncc1F (centres undefined),.
Cc1ccc2oc(C(=O)N3CCC(c4nc5ccccc5s4)CC3)c(C)c2c1,.
Cc1ccc(C)c(NC(=O)N2CCCC(c3noc(COc4ccccc4)n3)C2)c1 (centres undefined),5µM
Cc1cccc(NC(=O)c2sc3nc4c(cc3c2N)CN(C(C)C)CC4)c1,11µM
O=C(c1cccnc1)N1CCC2(CNS(=O)(=O)c3cnccc3O2)C1 (centres undefined),.
Cc1cc(C)cc(Nc2nc(-c3ccccc3F)no2)c1,12.6µM
COc1ccc(-c2noc([C@@H]3C[C@H](NC(=O)NC(C)C)CN3C)n2)cc1,.
CN(Cc1cn(C)c2ccccc12)C1CCc2nn(CC3CC3)c(=O)n2CC1 (centres undefined),5µM
Cc1ccc(CNC(=O)C2Cn3cccc3C(=O)N2CC(C)C)o1 (centres undefined),.
Cc1ccc(C(=O)N2CCC(N3C(=O)CCC3C(=O)NC(C)C)CC2)c(C)c1 (centres undefined),.
COc1ccc(OC)c([C@@H]2C[C@H](NC(C)=O)C[C@H](Cc3ccccc3)O2)c1,.
Cc1cccc(C)c1OCC(=O)NCC1(N(C)C)CCCCC1,.
CCc1cccc(NC(=O)c2c(C)oc3nc(C)nc(N4CCCC4)c23)c1,.
Cn1c(Cn2cccn2)nnc1C1CC(NC(=O)c2cc(C#N)c[nH]2)C1 (centres undefined),.
Cc1cnc(CCNC(=O)c2ccc(C#N)cc2)n1C1CCC1,.
c1ccc2c(N3CCN(Cc4cc5n(n4)CCNC5)CC3)nsc2c1,.
COc1ccc(C(=O)N2CCCCC(NC(=O)NCc3ccco3)C2)cc1 (centres undefined),.
COc1ccc(NC(=O)CSC2=Nc3ccccc3C3=NC(CCC(=O)NCc4ccc(F)cc4)C(=O)N23)cc1Cl (centres undefined),11µM
COc1cc2c(cc1-c1c(-c3ccccc3)ncn1CCCO)CCC2,12.6µM
SMILES,Pf Dd2 inh
CC1CCc2nc(NC(=O)Cc3ccc(Cl)cc3)sc2C1 (centres undefined),.
Cc1ccc(NC(=O)c2ccc3c(=O)n4nc(Nc5ccccc5C)sc4nc3c2)cc1C,.
O=C(c1nc2sccn2c1Br)N1CCC(N2CCCCCC2=O)CC1,.
Cc1ccc(Cl)cc1N1CCN(C(=O)c2cn(CC(C)C)c(=O)c3c2c2ccccc2n3C)CC1,3.2µM
COCCN1CCC(CN(C)C2CCNCC2)C1 (centres undefined),.
O=C(C1CCCC1)N1CCC2(CC1)NC(=O)N(c1ccccc1)N2,.
CC1(C)[C@H]2CC[C@@H](CNC(=O)c3cncc(Br)c3)[C@@H]1C2,.
CC(C)NC(=O)CCC1CCN(C(=O)c2ccccc2F)CC1,.
O=C(c1ccc(C(F)(F)F)cc1)N1CCC2(CNc3ccccc3[S+](=O)([O-])N2)C1 (centres undefined),.
Cc1ccc(OCc2nc(C3CN(C(=O)c4cc(C)nn4C)C3)no2)cc1,.
Cn1nccc1CN1CCn2c(nn(-c3ccc(C(F)(F)F)cc3)c2=O)C1,.
COC[C@H]1C[C@@H](NC(=O)c2cc(C)on2)[C@H](O)[C@@H]1O,.
CC1(C(=O)N2CCCC2)CCCc2cnc(Nc3ccccc3)nc21 (centres undefined),.
COc1ccc(CCC(=O)NCCc2csc(-c3cccc(C)c3)n2)cc1,.
COc1cccc(CN(C)C(=O)c2cn(Cc3ccc(Cl)cc3)nn2)c1,.
O=C(O)[C@]12CCCN[C@@H]1CCN(Cc1ccsc1)C2,.
COc1ccc(NC(=O)c2ccc3c(c2)OCCN(CCC(F)(F)F)C3)c(F)c1,.
Cc1ccccc1OCCCCn1c(C2CC(=O)N(c3ccccc3Cl)C2)nc2ccccc21 (centres undefined),.
CN(C)CC(=O)N1Cc2ccccc2CC2(CCCN(CC3CCNCC3)C2)C1 (centres undefined),.
CC(C)(C)OC(=O)N1CC(NCc2ccc(C(F)(F)F)cc2)C1,.
O=C(C1CCCC1)N1CC2(CCCCN2CC2CC2)Cc2ccccc21 (centres undefined),.
C=CCCC(CN1CCOCC1)Oc1ccc(Cn2ccnc2)cn1 (centres undefined),.
